Only some compounds are listed: those with a hit (about 2.4% of all), similar ones and a draw of the others.
Platelet DG rel: modulates dense granule release in human platelets; human platelet-rich plasma, SFLLRN dense granule ATP release, luminescence; inhibition, %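 (compounds screened at 7.5 µM in platelet-rich plasma)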; actives 0.22% (n = 300,000); AID 1663;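 active means mean replicate score, as percent of positive control, at or above 50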
SENP6 inh: SENP6 protease inhibition; actives 1.8% (n = 330,000); Q9GZR1; inhibition, % at 10 µM; Recombinant SENP6 catalytic domain, aminoluciferin luminescence;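 active means inhibition above about 50% at the single tested dose, limit read from the data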;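 further: plate controls were DMSO wells with enzyme for no effect and DMSO wells lacking enzyme for full effect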
SENP8 block-1: blocks the human protease SENP8; Q96LD8; inhibition, % at 10 µM; actives 1.2% (n = 330,000); purified SENP8, Z-RLRGG-aminoluciferin cleavage, luminescence; AID 2540; in the data active means inhibition above about 50%
SENP8 block-2: blocks human SENP8 cleavage of Nedd8 substrate; recombinant SENP8, Nedd8 substrate fluorescence; inhibition, % at 20 µM; actives 0.64% (n = 360,000); in the data active means inhibition mostly above about 40%, no sharp cut-off; inactive means mostly below about 27%
SENP7 inh: SENP7 protease inhibition | recombinant SENP7, Z-RLRGG-aminoluciferin luminescence, 40 min | inhibition, % at 5 µM | actives 1.5% (n = 330,000) | AID 434973;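 active means inhibition above about 50% at the single test dose, limit read from the data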;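 further: plate controls were DMSO with enzyme for no effect and no enzyme buffer wells for full effect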
Target sequence (Q9BQF6 706-1050 limits assumed): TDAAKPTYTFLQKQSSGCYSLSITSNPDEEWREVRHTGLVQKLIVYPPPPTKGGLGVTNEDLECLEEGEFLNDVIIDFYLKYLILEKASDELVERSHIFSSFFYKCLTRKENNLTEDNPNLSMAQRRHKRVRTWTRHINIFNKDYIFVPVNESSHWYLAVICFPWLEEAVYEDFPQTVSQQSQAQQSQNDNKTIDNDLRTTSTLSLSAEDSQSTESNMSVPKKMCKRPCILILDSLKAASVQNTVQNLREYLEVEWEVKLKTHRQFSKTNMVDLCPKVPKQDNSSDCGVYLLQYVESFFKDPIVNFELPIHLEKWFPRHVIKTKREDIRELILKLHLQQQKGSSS
SENP8 conf: confirmation of human SENP8 protease inhibitors; shares compounds with SENP7 inh; Recombinant SENP8, Z-RLRGG-aminoluciferin luminescence, 60 min; inhibition, % at 12.5 µM; actives 40% (n = 6,200); AID 488912;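 active means mean inhibition across replicates above about 50%, limit read from the data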
SENP6 confirm: confirmation of human SENP6 protease inhibitors. shares compounds with SENP7 inh. recombinant SENP6, Z-RLRGG-aminoluciferin luminescence. inhibition, % at 12.5 µM. actives 58% (n = 6,200). AID 488915
SENP7 confirm: confirmation of human SENP7 protease inhibitors. shares compounds with SENP7 inh. recombinant SENP7, Z-RLRGG-aminoluciferin luminescence, 40 min. AID 488917. actives 69% (n = 6,200). inhibition, % at 12.5 µM
Casp3 SENP sel: selectivity test for SENP inhibitors: human caspase-3 inhibition | purified caspase-3, Z-DEVD-aminoluciferin luminescence, 60 min | shares compounds with SENP7 inh | inhibition, % at 12.5 µM | actives 60% (n = 6,200);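 active means mean inhibition above about 50%, limit read from the data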;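 further: plate controls were enzyme with DMSO for no effect and wells without caspase-3 for full effect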
Luc interf: interferes with luciferase luminescence in SENP counter-screen | shares compounds with SENP7 inh | Pre-incubated SENP8/Z-RLRGG-aminoluciferin, luciferase luminescence interference | inhibition, % at 12.5 µM | actives 39% (n = 6,200);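 active means mean inhibition above about 50% when retested at one dose, limit read from the data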;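 further: plate controls were DMSO wells with completed reaction for no effect and substrate without enzyme for full effect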
Starred values were filed as active, the others as inactive; ? = inconclusive; · = no result given.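 How the source made its calls, unless noted: active means mean inhibition above about 50% in the one-dose retest (limit read from the data); inactive means the rest.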

SMILES	Platelet DG rel	SENP6 inh	SENP8 block-1	SENP8 block-2	SENP7 inh	SENP8 conf	SENP6 confirm	SENP7 confirm	Casp3 SENP sel	Luc interf
Cc1ccc(NC(=O)CCc2nc3sc4c(c3c(=O)[nH]2)CCCC4)c(Br)c1	-6.0	-11.7	1.1	-40.8	-3.7	·	·	·	·	·
CCOc1ccc(/C=C2\SC(=S)N(C(C(=O)O)c3ccccc3)C2=O)cc1OC (stereo not given)	6.5	6.4	-1.5	8.2	11.7	·	·	·	·	·
Cc1ccc(NC(=O)c2noc3c2CCCCC3)cc1C	1.6	43.9	8.8	11.3	62.5*	13.9	13.4	27.1	17.8	9.3
CC(=O)Nc1nccc(-c2cc(-c3ccccc3)no2)n1	-44.9	1.6	11.6	·	7.7	·	·	·	·	·
CCN(CC(=O)NCc1ccc(Cl)cc1)C(=O)CSc1ccc(Br)cc1	?	-7.2	-14.6	-11.7	-4.9	·	·	·	·	·
COc1cccc(N/C=C/C(=O)c2ccc(Cl)cc2)c1	-0.7	·	·	-96.1	·	·	·	·	·	·
CCN(C(=S)NC(=O)c1ccco1)c1cccc2ccccc12	·	70.4*	32.6	-483.0	22.6	12.8	16.9	8.7	2.8	4.8
Clc1cnc(N/N=C/c2ccco2)c(Cl)c1	-0.9	81.2*	60.8*	-70.5	-1.1	15.2	18.6	29.5	84.0*	19.5
CCCN1CCN(CCCNC(=S)Nc2ccc3nc(N4CCN(CC)CC4)cc(C)c3c2)CC1	-12.3	88.6*	-6.2	-327.3	-9.0	-7.4	-7.3	-0.1	-0.2	-10.3
CN(CCCNC(=O)CSc1cc(=O)n(C)c2cc(Cl)ccc12)Cc1ccccc1	-1.7	7.9	2.9	-19.2	75.4*	-13.7	-10.7	-13.5	1.5	-6.6
Cc1ccc(-n2c(N)c(C#N)c(-c3ccc(Cl)cc3)c(C#N)c2=O)cc1	74.6*	-16.1	-0.1	-99.0	-3.9	·	·	·	·	·
COc1cccc(CSc2ccc(S(=O)(=O)N3CCOCC3)cc2C(=O)NCC2CCCO2)c1OC (stereo not given)	7.2	9.2	4.7	15.1	-1.7	·	·	·	·	·
COc1ccccc1Nc1cc2cc(Br)ccc2c(=O)[nH]1	2.8	98.2*	97.4*	-178.6	95.7*	86.2*	97.0*	93.6*	86.0*	14.1
Oc1ccc(N=Nc2ccccc2)cc1	12.3	82.4*	73.6*	28.7	67.9*	80.7*	79.5*	91.2*	56.6*	82.6*
O=C(Nc1ccccc1)Nc1n[nH]c2nnc(-c3ccccc3)c(-c3ccccc3)c12	-2.4	3.6	-2.6	-30.0	0.5	·	·	·	·	·
Cc1nc(N)nc(N)c1-c1ccc(Cl)c(Cl)c1	·	·	·	12.6	·	·	·	·	·	·
CCOC(=O)CNC(=S)n1cnc(N)n1	-4.1	-4.1	-4.8	15.6	-0.3	·	·	·	·	·
Cc1cc(C)n2nc(C(=O)OCC(=O)N(C)C3CCCCC3)nc2n1	-10.9	-8.0	-8.5	15.0	6.5	·	·	·	·	·
Cc1c(C(=O)c2ccc(F)cc2F)c2ccccn2c1CCC#N	4.1	58.2*	42.3	-4.5	26.1	10.8	9.0	-4.3	3.8	-0.6
O=C(CNc1cccc2ccccc12)N/N=C/c1ccccn1	-2.4	83.3*	71.3*	-38.7	28.7	13.5	15.3	6.5	-1.5	-0.1
Cc1ncc2c(n1)NC(=O)NC2	·	·	·	15.8	·	·	·	·	·	·
Cc1nn(Cc2ccccc2)c(C)c1CNC(=O)[C@H](C)N=C1NS(=O)(=O)c2ccccc21	·	·	·	6.2	·	·	·	·	·	·
CCC(=O)N1CC2(c3ccccc3)CN(C(=O)CC)CC(c3ccccc3)(C1)C2=O	-2.6	-2.6	-6.4	16.6	-4.1	·	·	·	·	·
O=C1/C(=C/c2ccco2)SC(=S)N1CCC(=O)N1CCCCC1CCO (stereo not given)	14.8	18.4	2.7	37.6	-5.7	·	·	·	·	·
C/C(=N/NC(=O)c1cccs1)c1cccs1	0.6	33.3	14.6	-12.3	61.8*	25.4	25.2	70.2*	63.0*	32.3

High-throughput results deposited in PubChem by several laboratories.
